Test results taken from the supplement of paper PMC9023506.
Counter-ions that a name gives are not always drawn.

Tested on: Danio rerio larvae (5 dpf)
Assay: habituation to 1-s acoustic pulses, difference vs DMSO (percentage points (treated minus DMSO)); higher = more of the behaviour than the DMSO vehicle control
Conditions: 10 µM; exposure time: 3 h pre-incubation + 3 h imaging
Experimental: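 5-dpf wild-type zebrafish larvae were imaged in 96-well plates. They were treated with 190 Tocris FDA-approved drugs at 10 µM (1 µl/ml DMSO) for 3 h before and 3 h during imaging at 28.5 °C, 48 larvae per drug. Automated image analysis gave % time moving and optomotor responses. Values are drug group mean minus DMSO vehicle mean (n=844), in percentage points, for 10 behaviours.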

With `Cc1cccc([C@H](C)c2c[nH]cn2)c1C` [Dexmedetomidine hydrochloride] as the compound, how does the “habituation to 1-s acoustic pulses” value read?
Its value is -9.7.

`COc1ccc(C(CN(C)C)C2(O)CCCCC2)cc1` (configuration not stated) [Venlafaxine hydrochloride] was tested. Which “habituation to 1-s acoustic pulses” value did it give?
The value was -6.08.

Which “habituation to 1-s acoustic pulses” value does the source give for `CCN(C)C(=O)Oc1cccc([C@H](C)N(C)C)c1` [Rivastigmine tartrate] here?
The value was -1.77.

`N[C@@H]1C[C@H]1c1ccccc1` [Tranylcypromine hydrochloride] was tested. Which “habituation to 1-s acoustic pulses” value did it give?
Its value is -0.45.

With `CC[C@@H](C(N)=O)N1CCCC1=O` [Levetiracetam] as the compound, how does the “habituation to 1-s acoustic pulses” value read?
The value was -2.74.

How did the “habituation to 1-s acoustic pulses” value turn out when `CC(O)(CS(=O)(=O)c1ccc(F)cc1)C(=O)Nc1ccc(C#N)c(C(F)(F)F)c1` (configuration not stated) [Bicalutamide] was run?
Its value is -5.47.

Which “habituation to 1-s acoustic pulses” value does the source give for `C=C1C[C@@H]2[C@H](CC[C@]3(C)C(=O)CC[C@@H]23)[C@@]2(C)C=CC(=O)C=C12` [Exemestane] here?
Its value is -0.223.

With `O=c1[nH]c2ccccc2n1C1CCN(CCCC(c2ccc(F)cc2)c2ccc(F)cc2)CC1` [Pimozide] as the compound, how does the “habituation to 1-s acoustic pulses” value read?
Its value is -6.41.

With `CN1C[C@H](C(=O)N[C@]2(C)O[C@@]3(O)[C@@H]4CCCN4C(=O)[C@H](Cc4ccccc4)N3C2=O)C[C@@H]2c3cccc4[nH]cc(c34)C[C@H]21` [Dihydroergotamine mesylate] as the compound, how does the “habituation to 1-s acoustic pulses” value read?
Its value is 1.85.

How did the “habituation to 1-s acoustic pulses” value turn out when `COc1cc2c(cc1OC)C1CC(=O)C(CC(C)C)CN1CC2` (configuration not stated) [Tetrabenazine] was run?
Its value is 1.65.

How did the “habituation to 1-s acoustic pulses” value turn out when `C=CCN1C[C@H](C(=O)N(CCCN(C)C)C(=O)NCC)C[C@@H]2c3cccc4[nH]cc(c34)C[C@H]21` [Cabergoline] was run?
The value was 3.78.

Which “habituation to 1-s acoustic pulses” value does the source give for `CC(C)C[C@H]1C(=O)N2CCC[C@H]2[C@]2(O)O[C@](NC(=O)[C@@H]3C=C4c5cccc6[nH]c(Br)c(c56)C[C@H]4N(C)C3)(C(C)C)C(=O)N12` [Bromocriptine mesylate] here?
The value was -3.22.
